Results published in PubChem BioAssay (NCI).
Compounds without any hit were thinned out: in the full panel of roughly 83,000, 20% have a hit.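 Method: cells in 96-well plates; compound added at one concentration; 48 h incubation; percent growth measured; values under 10 scored active.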 A number with no mark means an inactive call. Active and inactive are the calls of the source.

Assays:
Assay in all cases: NCI-60 one-dose screen, 48 h (100 = growth as untreated, 0 = no growth, -100 = all killed)
Details in all cases: 10 µM unless noted
[1] = test system: SK-MEL-2 melanoma
[2] = test system: SN12C renal
[3] = test system: UO-31 renal
[4] = test system: TK-10 renal
[5] = test system: ACHN renal
[6] = test system: CAKI-1 renal
[7] = test system: A498 renal
[8] = test system: CCRF-CEM leukemia
[9] = test system: MOLT-4 leukemia
[10] = test system: EKVX NSCLC

Row | Structure (SMILES) | growth [1] | growth [2] | growth [3] | growth [4] | growth [5] | growth [6] | growth [7] | growth [8] | growth [9] | growth [10] [%]
1 | CC(=O)OCC(=O)C1CCC=CC1OC(C)=O (configuration not stated) | 88.3% | 99.4% | 66.4% | 110% | 100% | 93.4% | 110% | 99.7% | 95.9% | –
2 | c1c2c(cc3c1OCO3)Cc1cc3c(cc1Cc1cc4c(cc1C2)OCO4)OCO3 | 115% | 98.5% | 95.7% | 116% | 101% | 89.9% | 107% | 112% | 116% | –
3 | Cc1noc(C)c1-c1cc(O)cc(C(O)c2ccccc2)c1 (configuration not stated) | 60.4% | 74.5% | 16.9% | 12.6% | 60.6% | 23.8% | -3.34% (active) | 46.7% | 58.8% | –
4 | CN1C2CCC1/C(=C\c1ccc(Cl)cc1)C1=C2[C@@H](c2ccc(Cl)cc2)C(C#N)=C(N)O1 (some centres not stated) | 84.6% | 94% | 65.6% | 97% | 93.9% | 76% | 80% | 77.2% | 57.6% | –
5 | N=S(=O)(NC(=O)c1ccc(Cl)cc1Cl)c1ccc(Br)s1 (configuration not stated) | 116% | 94.4% | 79.4% | 98.4% | 95.6% | – | 61.2% | 87.2% | 98.5% | –
6 | COc1ccc(/C=N\NC(=O)c2ccncc2)cc1O | 90.8% | 96.7% | 77.8% | 102% | 102% | – | 108% | 99.3% | 95.6% | –
7 | COc1ccc2[nH]c(=O)c(/C=C/C(=O)c3ccc(Nc4nccc(-c5ccc6ccccc6c5)n4)cc3)cc2c1 | – | 94.5% | 93.2% | 103% | 103% | 98% | 89.7% | 86.4% | – | 107
8 | CSc1ccc(N=C=C(c2ccccc2)c2ccccc2)cc1 | – | 81.7% | 83.5% | 99.6% | 92.9% | 96.9% | 81.8% | 1.03% (active) | 34.7% | 96.6
9 | O=C1C=CC(=O)c2c1nc1n2CCCC1 | – | 74% | 91.1% | 109% | 81.1% | 95.7% | 96.3% | 58.8% | 90.3% | 104
10 | NS(=O)(=O)N(c1cc(C(F)(F)F)cc(C(F)(F)F)c1)C1CCN(Cc2ccc(F)cc2)CC1 | 74.2% | 42.2% | 35.6% | 81.4% | 75.2% | 62.5% | – | 64% | 39% | –
11 | O=C(O)C(O)C(O)C(=O)O.[NH-]C1CCCCC1[NH-].[Pt+2] (configuration not stated) | 109% | 106% | 97.9% | 113% | 101% | – | 125% | 112% | 105% | –
12 | Cc1ccc2c(NCCCN(C)C)c3c(C)nn(C)c3nc2c1 | 44% | 42.9% | 26.5% | 28.4% | 27.2% | 14.5% | – | 31.7% | – | –
13 | CCCCCC(=O)Oc1ccc(/C(=C(\C)c2ccccc2)c2ccc(OCCN(CC)CC)cc2)cc1 | – | 79.8% | 48.4% | 74.6% | 87.9% | 99.7% | 84.8% | 63.9% | 46.1% | 92.5
14 | COc1cccc(NC(=O)c2sc3nc4c(cc3c2N)CN(Cc2ccccc2)CC4)c1 | 66.8% | 74% | 42.9% | 79.7% | 54% | – | 42.8% | 60.9% | 65.1% | –
15 | Cc1ccc(-c2nc(/C=N/Nc3cc(C)nc4ccc(Cl)cc34)c(C)o2)cc1 | 95.1% | -81.2% (active) | -99.7% (active) | -54.8% (active) | -100% (active) | -63.6% (active) | – | -51.3% (active) | -31.3% (active) | –
16 | COc1cc(-c2cnc3nonc3n2)c(OC)c2c1OCO2 | 98.1% | 100% | 85.5% | 107% | 91.6% | – | 88.3% | 85.3% | 83.9% | –
17 | C=C1CC[C@@H]2[C@](C)(COC(C)=O)[C@H](OC(C)=O)CC[C@@]2(C)[C@@H]1CC(NCc1ccc(F)cc1)C1=CCOC1=O (some centres not stated) | – | 46.2% | 31.3% | 66.6% | 50.9% | 46% | 51.7% | 9.18% (active) | -0.37% (active) | 50
18 | Cc1ccc2c(c1)C(=O)c1c-2c(OCCCN(C)C)nc2ccccc12 | – | 19.4% | 3.12% (active) | 37.2% | -6.51% (active) | 24.2% | 33.3% | 19.3% | -10.5% (active) | 28.4
19 | Nc1ccc(Nc2nccc(-c3ccc4ccccc4c3)n2)cc1 | – | 46.8% | 45.7% | 58.7% | 45.6% | 32% | 16.6% | 27.3% | 20.2% | 61
20 | COc1cccc(/C=C2/C(=O)N(Cc3ccco3)SC2=S)c1OC | 93.1% | 97.6% | 93.4% | 117% | 102% | – | 102% | 68.3% | – | –
21 | Cl/C(=N\Nc1ccccc1)c1ccccc1 | 96.6% | 93.2% | 72.8% | 96.8% | 92.5% | 67.3% | – | 89.4% | – | –
22 | Cc1cccc(NC(=O)c2sc3nc4c(cc3c2N)C(=O)CCC4)c1 | 64.7% | 44.2% | 41.2% | 75.6% | 51.9% | – | -12.2% (active) | 25.4% | 51.1% | –
23 | Cc1ccc(Nc2c(C(N)=O)cnc3ccc(-c4csc(N)n4)cc23)cc1 | 110% | 108% | 88.7% | 96.2% | 84.7% | – | 73.3% | 104% | 95.3% | –
24 | CN1CCN(c2ccc3nc(-c4ccc5nc(-c6ccc(OCCC(C)(C)C)cc6)[nH]c5c4)[nH]c3c2)CC1 | – | 75.4% | 85.3% | 89.9% | 64.4% | 65.4% | 88.6% | -50% (active) | -41.2% (active) | 52.8
25 | COc1c(Cl)cc(Cl)cc1Cl | 117% | 100% | 88.4% | 109% | 112% | 126% | – | 110% | 91.4% | –
26 | CCOC(=S)SCc1ccc(Cl)cc1 | 105% | – | 91.1% | 105% | 98.1% | – | 75.8% | 130% | 82.2% | –
27 | O=C1Nc2ccc(Br)cc2C12CC(c1ccccc1)=NN2 (configuration not stated) | 74.9% | 61.7% | 48.4% | 77.8% | 49.1% | – | 46.4% | 32.3% | 36.3% | –
28 | COc1cc(OC)c(/C=C/c2cc[n+](C)c3ccccc23)c(OC)c1 | -8.65% (active) | 10.7% | 61% | 53.4% | 71.8% | – | 9.92% (active) | 7.13% (active) | 3.59% (active) | –
29 | Nc1ccc(N2CCOCC2)cc1 | 91.8% | 94% | 73.5% | 91.8% | 86.8% | – | 103% | 124% | 118% | –
30 | Nc1c(C(=O)Nc2ccccc2Cl)sc2nc3c(cc12)CCCCCC3 | 46.2% | – | -8.93% (active) | 24.2% | 10.1% | 57.7% | 50.1% | 25.5% | 39.8% | –
